# Compounds with a hit are over-represented: about 12% of the library has one in this group of screens.
# G9a inh = blocks human histone lysine methyltransferase G9a. Q96KQ7. G9a H3K9 monomethylation, AlphaScreen, 2 h. 8.8% of 350,000 active. Potency, µM (titrated, usually from 102 µM), usual class: inhibitors; also: nearly all actives have a fitted effect of over 75% in size
# Target sequence (Q96KQ7 913-1193 limits assumed): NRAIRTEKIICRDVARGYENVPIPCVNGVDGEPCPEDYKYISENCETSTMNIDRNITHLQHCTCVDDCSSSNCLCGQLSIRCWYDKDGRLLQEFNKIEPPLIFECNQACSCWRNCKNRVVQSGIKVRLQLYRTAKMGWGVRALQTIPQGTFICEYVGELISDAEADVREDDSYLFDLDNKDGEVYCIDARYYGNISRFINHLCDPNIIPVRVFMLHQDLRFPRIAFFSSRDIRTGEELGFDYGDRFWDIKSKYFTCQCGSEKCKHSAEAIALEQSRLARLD
#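 Using a bead-based AlphaScreen, monomethylated H3K9 product from 2 h room-temperature reactions (G9a 20 nM, peptide 500 nM, SAM 20 uM) was detected with 0.5 ug/mL rabbit anti-H3K9me1 antibody.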
# HP1b chromo inh = HP1-beta chromodomain-methylated histone interaction inhibition | P83916 | AlphaScreen HP1-beta / biotin-H3K9me3 peptide binding | Potency, µM (top dose mostly 114 µM), usual class: inhibitors | 0.56% of 390,000 active; also: nearly all actives have a fitted effect of over 70% in size
# Target sequence (P83916 whole entry, looked up): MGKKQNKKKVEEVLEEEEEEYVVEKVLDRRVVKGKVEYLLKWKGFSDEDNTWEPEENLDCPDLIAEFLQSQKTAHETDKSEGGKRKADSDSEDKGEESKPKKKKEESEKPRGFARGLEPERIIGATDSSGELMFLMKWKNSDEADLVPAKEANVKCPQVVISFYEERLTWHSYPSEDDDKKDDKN
#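 HP1-beta protein (50 nM final) preincubated 30 min at room temperature with biotinylated H3(1-18)K9me3 peptide (50 nM) in PBS pH 7.4, 0.01% Tween-20, then compound added for 30 min. AlphaScreen streptavidin donor/nickel chelate acceptor beads (10 ug/mL final), 30 min dark, luminescence read.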
# JMJD2A Tudor inh = JMJD2A Tudor domain (human) inhibition; 4.4% of 390,000 active; O75164; AID 504339; Potency, µM (titrated, usually from 114 µM), actives largely listed as inhibitors; AlphaScreen JMJD2A-Tudor / H3K4me3 peptide binding; also: nearly all actives have a fitted effect of over 50% in size
# BAZ2B inh = BAZ2B (human) inhibition; AID 504333; Potency, µM (series often up to 114 µM), usual class: inhibitors; 4.4% of 360,000 active; Q9UIF8; AlphaScreen BAZ2B-H3K14Ac peptide displacement; also: nearly all actives have a fitted effect of over 60% in size
#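 AlphaScreen displacement: compounds (up to 110uM) incubated 30 min at room temperature with a preformed 50 nM BAZ2B/50 nM biotinylated H3K14Ac peptide complex in PBS pH 7.4 with Tween-20. Donor and acceptor beads at 10 ug/mL final added, 20 min light-protected before reading.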
# L3MBTL1 block = L3MBTL1 (human) inhibition; 0.66% of 230,000 active; AlphaScreen L3MBTL1–H3K9me1 peptide binding; Potency, µM (highest dose often 57.1 µM), most hits filed as inhibitors; Q9Y468; also: nearly all actives have a fitted effect of over 60% in size
#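 Read-out is AlphaScreen signal from streptavidin donor and nickel chelate acceptor beads (10 ug/mL final each) bridging L3MBTL1 (50 nM) and biotinylated K9-monomethylated H3(1-15) peptide (75 nM), after 30 min compound exposure at room temperature.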
# Sfp inh = inhibitors of Bacillus subtilis Sfp phosphopantetheinyl transferase; Potency, µM, usual class: inhibitors; Biochemical Sfp PPTase activity, qHTS; AID 1490; 3.5% of 310,000 active;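 also: the enzyme is Sfp with the accession as filed and its product quenches rhodamine fluorescence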
#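 Reaction rates are the 30-min fluorescence difference (ex 525, em 598 nm) in wells containing 15 nM Sfp, 5 uM rhodamine-CoA and 12.5 uM BHQ-2-YbbR at pH 7.6 with 10 mM MgCl2.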
# Numbers stand for hits; – = inactive; ? = inconclusive; · = no result shown; [ ] = another dose, or the depositor's remark. Calls follow the shape of the dose curve; as a rule, active = well fitted curve in the direction sought with a large enough effect; inconclusive = small, poorly fitted or top-dose-only effect, or another doubt; inactive = no such curve, though single readings can be large; an effect the other way counts as inactive or inconclusive.
SMILES,G9a inh,HP1b chromo inh,JMJD2A Tudor inh,BAZ2B inh,L3MBTL1 block,Sfp inh
COc1ccccc1CNC(=O)C(=O)NCC(c1ccco1)S(=O)(=O)c1cccs1 (stereo not drawn),–,–,–,–,·,·
CCC(=O)Nc1sc(Cc2ccccc2)c(C)c1C(N)=O,·,–,?,?,–,?
O=S(=O)(NCCc1cn2ccccc2n1)c1ccc2c(c1)CCCC2,50µM,–,–,–,–,–
CCOc1ccc(C(=O)C(CCC(CN(C)C)C(=O)c2ccc(OCC)cc2)CN(C)C)cc1 (stereo not drawn),?,–,?,?,–,–
O=C(CN1C(=O)COc2ccc(S(=O)(=O)N3CCCC3)cc21)NCc1ccccn1,·,–,–,–,·,–
C#CCOCCOCCOCCNc1nc(N2CCOCC2)nc(N2CCN(C(=O)[C@H](CCC(=O)O)n3cc([C@@H](N)CCCCN)nn3)CC2)n1,·,–,–,·,–,·
Cc1c(C(=O)O)cccc1-n1c(C)cc(/C=N/Nc2ccc([N+](=O)[O-])cn2)c1C,45µM,–,–[11.4 µM],45µM,–,32µM
CCOC(=O)c1[nH]c2ccc(OC)cc2c1NC(=O)c1cccc(OC)c1,?,–,–,–,–,–
CC(C)(C)c1ccc(OCCC(=O)NNC(=O)c2ccncc2)cc1,–[12.7 µM],–,–,–,–,·
O=C(Nc1cccc(F)c1)C1CCN(c2nc3ccccc3nc2C(F)(F)F)CC1,–,–,–,–,·,·
Cc1ccc(CN(C)C(=O)C2CCC(=O)N(CCc3ccccc3)C2)o1 (stereo not drawn),–[12.7 µM],–,–,–,·,35.5µM
CC(C)[C@@H](CC(=O)N[C@@H]1CCNC[C@H]1C(=O)N[C@H](CC(=O)N[C@@H](CCC(=O)O)CC(=O)O)Cc1c[nH]c2ccccc12)NC(=O)C[C@H](Cc1ccccc1)NC(=O)[C@@H]1CNCC[C@H]1N,·,·,·,·,·,–
O=C(Cc1ccc(F)cc1)Nc1nc(-c2ccc(F)cc2)cs1,–,–,–,–,·,–
Cc1cccc(Cn2c(O)c(N=NC(=S)Nc3ccccc3F)c3ccccc32)c1,8.91µM,–,10µM,8.91µM,·,–
CCn1ccnc1CN(C)Cc1cn(C)nc1-c1ccccc1F,?,–,–,?,–,–
CSc1ccc(C(=O)C2CCCN(Cc3cccn3-c3cccnc3)C2)cc1 (stereo not drawn),?,?,45µM,?,–,–
COc1ccc(C2NC(=S)NC3=C2CCCC3=C2SCCS2)cc1 (stereo not drawn),?,–,–,32µM,–,–
CN1CCN(/N=C/c2nc(-c3ccccc3Cl)n3ccccc23)CC1,28µM,–,–,–,–,–
COC(=O)c1ccccc1NC(=O)COC(=O)c1ccco1,–,–,?,50µM,?,–
Cc1ccc(C)c(C(=O)c2c(C)nc3sccn23)c1,–,–,–,–,–,–
CCc1ccc(/C=N/n2c(COc3ccccc3)n[nH]c2=S)cc1,20µM,–,?,–,·,–
CC(=O)Nc1ccc(NC(=O)CS(=O)(=O)c2cn(CC(=O)N3CCCC3)c3ccccc23)cc1,40µM,–,–,–,·,–
CCOC(=O)c1[nH]c2ccc(OC)cc2c1NC(=O)c1ccccc1C(=O)O,44.7µM,–,–,–,·,?
COc1ccc(Cc2nn3c(-c4cc(OC)c(OC)c(OC)c4)nnc3s2)cc1,?,?,79.4µM,–,–,–
Cc1cccc(N2C(=O)CC(N3CCOCC3)C2=O)c1 (stereo not drawn),–,–,–,–,·,–
SMILES,G9a inh,HP1b chromo inh,JMJD2A Tudor inh,BAZ2B inh,L3MBTL1 block,Sfp inh
O=C(NC1CCCCC1)C(c1ccccc1F)N(C(=O)c1csnn1)C1CCCC1 (stereo not drawn),–,–,–,–,·,–
O=C1NC(=Nc2ccccc2Cl)S/C1=C\c1cc([N+](=O)[O-])ccc1O,35µM,–,?,?,–,?
Cc1cc(=O)oc2cc(NC(=O)C(C)Oc3ccc(F)cc3)ccc12 (stereo not drawn),44.7µM,–,–,–,–,·
Cc1ccc2sc(N(CCCN(C)C)C(=O)c3ccc(S(=O)(=O)N4CCOCC4)cc3)nc2c1C,50µM,–,–,–,–,·
Cc1ccc(S(=O)(=O)N2CCN(C(=O)C(C)Cn3nc(C)c(C)c3C)CC2)cc1C (stereo not drawn),50µM,–,–,–,·,–
COc1ccc(C(=O)N2CCN(c3ccccc3)CC2)cc1S(=O)(=O)N1CCOCC1,–,–,–,–,·,–
COc1ccc(-c2noc(N3CCN(c4cccc(C)c4C)CC3)n2)cc1OC,–,–,–,–,·,·
CCN(Cc1cc(=O)[nH]c2ccccc12)C(=O)C(C)C,–,–,–,–,–,–
COC(=O)CC1Oc2ccccc2-n2cc(-c3ccc(F)cc3)nc21 (stereo not drawn),–,–,–,–,·,·
O=c1cc(-c2ccc(O)cc2)oc2cccc(O)c12,·,·,·,·,·,–
CC1C(C#N)=C(N)OC2=C1C(=O)CC(c1ccccc1)C2 (stereo not drawn),–,–,–,–,–,–
CCOC(=O)c1cccc(C2=CC(=O)CC(C)(C)C2)c1,–[0.501 µM],–,–,–,–,·
NC/C=C/C(=O)O,–,·,·,·,·,–
O=C1c2cccc3c(O)ccc(c23)C(=O)N1c1ccc(Cl)cc1,45µM,–,–,–,·,?
CCOC(=O)c1sc(NC(=O)COc2ccc3c(c2)OCO3)nc1C,40µM,–,–,–,·,–
O=c1cc(O)c(Cl)c[nH]1,?,·,·,·,·,–
Cc1ccc(/C=C/C(=O)c2ccccc(=O)c2O)c(C)c1,50µM,–,?,50µM,–,?
Cc1c(Cl)cccc1NC(=O)Nc1nnc(N2CCCCCC2)s1,–,–,–,–,·,·
COc1ccccc1-c1nnc(SCC(=O)c2ccc(F)cc2)n1-c1ccccc1,?,–,–,?,·,·
Cc1nn(Cc2ccc(C(=O)N3CCCC3)o2)c(C)c1[N+](=O)[O-],·,–,–,–,·,–
CCn1c2ccccc2c2cc(NC(=O)c3coc(=O)c(Br)c3)ccc21,7.1µM,·,·,–,–,–
CCOC(=O)c1sc(NC(=O)C2CCCO2)c(C(=O)OCC)c1C (stereo not drawn),–[12.7 µM],·,·,56.2µM,·,–
COc1ccc(C(=O)N(Cc2cc(OC)c(OC)c(OC)c2)CC2CCCO2)cc1 (stereo not drawn),–,–,–,–,·,·
Cc1nnc(SCC2=C(C(=O)O)N3C(=O)C(NC(=O)c4cc(F)c(F)cc4Cl)C3SC2)s1 (stereo not drawn),28µM,–,–,79µM,·,50µM
Cc1cc(Cl)cc(C)c1OCCNCc1ccccc1,7.94µM,?,0.794µM,70.8µM,–,–
O=C(CSc1nnc(C2CC2)n1Cc1ccco1)NCC(F)(F)F,–,–,–,·,?,–
COC(=O)c1ccc(N=Cc2c(C(F)(F)F)[nH]n(C)c2=O)cc1,–,–,–,–,–,–
CCn1c(C(=O)OC)cc2c1ccn2-c1ccc(F)cc1,?,?,3.16µM,12.6µM,–,–
Cc1ccccc1S(=O)(=O)Cc1ccc(C(=O)N2CCN(c3ncccn3)CC2)o1,–[12.7 µM],–,–,–,·,–
